An excerpt weighted towards active compounds, which were near 3.1% of everything screened.
BRCA1 expr act: qHTS Assay to Identify Small Molecule Activators of BRCA1 Expression; hit rate 1.1% among 380,000; Potency, µM (top dose mostly 46.1 µM), for inactives: at the highest dose activation, most hits filed as activators; MCF7-BRCA1-FFLuc reporter, luminescence, 48 h; response scale: scaled: vehicle 0%, 10 µM genistein 100%; note: potency is the fitted concentration of half-maximal effect; nearly all actives have a fitted effect of over 80% in size
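MCF7-BRCA1-FFLuc cells, 2000/well in phenol-red-free MEM, attached 2 h then treated 48 h at 37 C. Luciferase luminescence read 15 min after reagent; normalized to genistein maximum activation (10microM) and DMSO, concentration-response fitted.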
ELG1 repair inh: qHTS screen for small molecules that inhibit ELG1-dependent DNA repair in human embryonic kidney (HEK293T) cells expressing luciferase-tagged ELG1; HEK293T ELG1-luciferase reporter, luminescence, 16 h; DNA damage induced by 5-fluorouridine; Potency, µM (series often up to 46.1 µM), inactives show at the top dose activity change, negative = inhibition, usual class: inhibitors; hit rate 2.3% among 330,000; note: potency is the fitted concentration of half-maximal effect; % is set by controls: 0 for no effect and ±100 for the full control effect; nearly all actives have a fitted effect of over 55% in size
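Luminescence from the luciferase reporter, measured 30 min after ONE-Glo reagent at room temperature, was the read-out. Beforehand, 2,000 cells per well were exposed for 16 hr at 37 °C to 5-fluorouridine together with compound or vehicle.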
IL2 activator: qHTS of IL-2 Activators. IL-2 activation reporter assay, cell-based qHTS; stimulated with anti-CD3/CD4/CD28 beads; in transgenic mouse T cells. activation, % (series mostly up to about 46 µM). hit rate 0.065% among 360,000. AID 652025, 2013; in the data active = activation above about 50%; inconclusive = mostly about 30% to 49%; note: 0% is about no effect
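Quantitative HTS in unstimulated transgenic mouse T cells, with memory T cells as non-tolerant control and PMA/ionomycin as tolerance-bypass control. Compound pretreatment lasted 60 minutes before 18 h bead stimulation; EGFP/DsRed fluorescence read.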
Nrf2 ARE act: qHTS of Nrf2 Activators; Potency, µM (highest dose often 46.1 µM), for inactives: at the highest dose activation, usual class: activators; AREc32 ARE-luciferase reporter (MCF7-derived line), luminescence, 24 h; hit rate 0.31% among 410,000; note: potency is the fitted concentration of half-maximal effect; % of control where 0% means no effect; nearly all actives have a fitted effect of over 65% in size
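Nrf2 activation is followed as ARE-luciferase induction in the AREc32 line after one day of compound treatment; luminescence is read with Steady-Glo.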
The depositor's hits bear a star; u = inconclusive; x = not tested or not shown; [ ] = another dose, or the depositor's remark. Unless noted, calls come from the whole dose curve; as a rule, active = well fitted curve in the direction sought with a large enough effect; inconclusive = small, poorly fitted or top-dose-only effect, or another doubt; inactive = no such curve, though single readings can be large; an effect the other way counts as inactive or inconclusive.

SMILES | BRCA1 expr act | ELG1 repair inh | IL2 activator | Nrf2 ARE act
O=c1cnnc(N/N=C/c2c[nH]c3ccccc23)[nH]1 | 4% | -1% | 0 | 13µM*
O=C(O)c1cccc(NC(=S)NC(=O)c2ccc(-c3ccc(Cl)cc3)o2)c1 | 11µM* | u | 0 | 3%
CCO[C@H]1OC(C(=O)N2CCN(Cc3ccc4c(c3)OCO4)CC2)=C[C@@H](c2csc3ccccc23)[C@@H]1CCCO | -37% | u | 0 | 4%
Cn1c(-c2c(N)n(CCc3ccccc3)c3nc4ccccc4nc23)nc2ccccc21 | -94% | 9.2µM* | -3 | 0%
COc1ccc(-n2nc(C(=O)NCC(=O)Nc3cc(OC)c(OC)c(OC)c3)c3ccccc3c2=O)cc1OC | -28% | 2.3µM* | 1 | 0%
COc1cc(S(=O)(=O)NCCOC23CC4CC(CC(C4)C2)C3)c(OC)cc1Cl | -57% | 16µM* | -3 | 0%
CC(=O)C(/C=N/c1cc(-c2ccc(C)cc2)nn1-c1ccccc1)=C(\C)O | 4µM* | u | -1 | 2%
CCCOc1ccc(CNC(=O)C2CCN(c3nc4ccccc4nc3C(F)(F)F)CC2)cc1 | 3% | x | x | 1%
CN(C(=O)CSc1nc2ccccc2n1CC(=O)N(C)c1ccc(F)cc1)c1ccccc1 | 0% | x | x | -1%
COc1ccc(C(=O)N/N=C/C(=O)c2ccccc2)cc1 | 5.6µM* | u | -1 | 1%
Cc1nn(-c2ccccc2)c(C)c1/C=N/NC(=O)CSc1nc2ccccc2c(=O)n1-c1ccc(Br)cc1 | -55% | -19% | 1 | 0%
O=C(NCCc1ccccc1)c1sc2ncccc2c1-n1cccc1 | x | x | x | 16%
O=C(/C=C/c1ccccc1)Nc1ccc(S(=O)(=O)N2CCOCC2)cc1 | -31% | x | 0 | 3%
N#CN=c1snc(-c2ccccc2Cl)n1-c1ccccc1Cl | -61% | x | x | x
Cc1cc(C(C)C)n2c(nc3ccccc32)c1C#N | x | -6% | x | x
Cc1ccc(-c2csc(N3CCC(C(N)=O)CC3)n2)cc1 | u | u | -1 | 3%
CCOC(=O)C1CCN(C(=O)c2sc3ncnc(N4CCC(C)CC4)c3c2C)CC1 | -25% | 23µM* | -2 | 0%
CC(=O)Nc1ccc(S(=O)(=O)Nc2cccc(-c3ccc(N4CCCCCC4)nn3)c2)cc1 | x | x | x | 6%
Cc1ccc2[nH]c(C)c(/C=C/c3cc[n+](C)cc3)c2c1 | -50% | 2.6µM* | 159* | 7%
O=C(CCNS(=O)(=O)c1ccccc1)N1CCN(C(c2ccccc2)c2ccccc2)CC1 | x | 23µM* | x | x
CNC(=O)/C(C#N)=C/c1c(N(Cc2ccccc2)Cc2ccccc2)nc2ccccn2c1=O | -55% | 18µM* | -1 | 5%
C[N+](C)(C)CCN1CCc2ccccc21 | -1% | x | 0 | 0%
COc1ccc(NC(=S)c2ccccc2)cc1 | 7.9µM* | u | 0 | 1%
Cc1ccc(OCC(=O)Nc2cccc(S(=O)(=O)N3CCCCC3)c2)c([N+](=O)[O-])n1 | -41% | -17% | -2 | 1%
COc1ccc(C(=O)Nc2ccc(C)cc2C(=O)c2ccccc2)c(OC)c1 | -26% | u | 0 | 0%
COc1cccc(NC(=O)Nc2cc(Cl)ccc2C)c1 | -4% | -8% | -4 | 2%
CCc1nc2ccc(C(=O)Nc3cc(-c4ccccc4)ccc3OC)cn2c1N(C)Cc1nccs1 | -58% | x | -1 | 0%[9.22 µM]
COc1ccc(CCNc2c3ccccc3nc3ccccc23)cc1OC | -80% | u | -3 | 9%
COc1cccc(CCNC(=O)C2CCCN(c3ncnc4c3nc3n4CCCCC3)C2)c1OC (stereo unspecified) | 2% | 7.3µM* | -4 | 0%
